Test results reported in PubChem BioAssay (EPA / NIEHS).
Records with an inconclusive call do not appear. Activity calls are given as the source filed them. The calls were made as follows: active = hit-call score of the fitted dose curve at least 0.9, where 1 is the maximum; inconclusive = response in the unintended direction; inactive = score below 0.9.

Key:
[1] = TOX21_TRB_BLA_Antagonist_Followup_viability: Viability Assessment in the Tox21 Thyroid Hormone Receptor beta Antagonism Beta-lactamase (BLA) Follow-Up Assay (AID 2283961)
Summary of the method: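 ATP-based CellTiter-Glo luminescence (30 min, room temperature) run in the same wells as the TRβ-bla readout. Cells: GeneBLAzer HEK293T expressing GAL4-TRβ LBD, exposed 18 h at 37C to compounds at 11 concentrations in triplicate, stripped-serum medium.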

[2] = molecular target: THRB (gene 7068) (UniProt P10828); test: TOX21_TRB_COA_Antagonist_Followup_ratio: Tox21 Thyroid Hormone Receptor beta Antagonism through Coactivator Recruitment Follow-Up Assay, Ratio (AID 2283967)
Summary of the method: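 Coactivator (SRC-2) recruitment to purified GST-TRβ ligand-binding domain is monitored by terbium-to-fluorescein energy transfer, emission ratio 520:495 nm. DMSO wells define 0% and T3 wells 100% activity.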

[3] = molecular target: Retinoic acid receptor RXR-alpha (Homo sapiens) (UniProt P19793); test: TOX21_TR_RXR_BLA_Antagonist_Followup_ratio: Tox21 Thyroid Hormone Receptor beta Retinoid X Receptor alpha (RXRa) Antagonism Beta-lactamase (BLA) Follow-Up Assay, Ratio (AID 2283972)
Summary of the method: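 After 5 h attachment at 37C, HEK293T RXRa-bla cells (2,500/well, 2% charcoal-stripped FBS, no phenol red) received compounds at 11 concentrations in triplicate for 16 h. Beta-lactamase read as 460:530 nm ratio after 2 h RT substrate loading.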

[4] = TOX21_TR_RXR_BLA_Antagonist_Followup_viability: Viability Assessment in the Tox21 Thyroid Hormone Receptor beta Retinoid X Receptor alpha (RXRa) Antagonism Beta-lactamase (BLA) Follow-Up Assay (AID 2283979)
Summary of the method: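 RXRa-UAS-bla HEK293T cells seeded 2,500/well in phenol red-free DMEM with 2% charcoal-stripped FBS, attached 5 h, then exposed to compounds at 11 concentrations in triplicate for 16 h at 37C/5% CO2. Viability read by CellTiter-Glo ATP luminescence; bidirectional fit versus DMSO.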

Chain of Retinoic acid receptor RXR-alpha (Homo sapiens) (P19793 whole entry, looked up): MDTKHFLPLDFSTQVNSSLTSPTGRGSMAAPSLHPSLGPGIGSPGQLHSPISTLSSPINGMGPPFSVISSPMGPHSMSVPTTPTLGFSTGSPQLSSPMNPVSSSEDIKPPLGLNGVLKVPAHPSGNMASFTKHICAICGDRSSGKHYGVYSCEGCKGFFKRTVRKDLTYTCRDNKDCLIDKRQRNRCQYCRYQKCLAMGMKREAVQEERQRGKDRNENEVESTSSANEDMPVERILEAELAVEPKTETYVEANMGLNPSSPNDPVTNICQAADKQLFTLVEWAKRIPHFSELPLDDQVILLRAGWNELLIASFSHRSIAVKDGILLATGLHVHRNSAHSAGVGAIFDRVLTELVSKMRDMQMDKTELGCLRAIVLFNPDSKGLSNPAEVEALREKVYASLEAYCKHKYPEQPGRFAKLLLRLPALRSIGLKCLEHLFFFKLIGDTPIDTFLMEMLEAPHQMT
Chain of THRB (gene 7068) (P10828 whole entry, looked up, the tested form may be a part): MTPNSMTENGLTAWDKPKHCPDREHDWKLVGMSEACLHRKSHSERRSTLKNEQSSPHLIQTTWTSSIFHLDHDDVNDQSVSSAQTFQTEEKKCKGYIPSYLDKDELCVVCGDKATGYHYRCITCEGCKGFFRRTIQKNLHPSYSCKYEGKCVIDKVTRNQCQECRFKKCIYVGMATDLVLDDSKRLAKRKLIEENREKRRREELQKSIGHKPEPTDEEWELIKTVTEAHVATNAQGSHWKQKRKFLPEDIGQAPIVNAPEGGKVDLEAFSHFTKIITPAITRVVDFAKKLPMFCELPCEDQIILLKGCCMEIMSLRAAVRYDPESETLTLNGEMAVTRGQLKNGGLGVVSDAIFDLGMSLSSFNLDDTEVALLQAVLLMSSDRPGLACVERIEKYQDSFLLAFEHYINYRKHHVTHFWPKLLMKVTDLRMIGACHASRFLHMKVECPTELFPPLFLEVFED

In the case of `CC1(c2ccc(Oc3ccccc3)cc2)OC(=O)N(Nc2ccccc2)C1=O` (centres undefined), the AC50 [1] was 22 µM (active), the outcome [2] was “inactive” and the AC50 [3] was 28.9 µM (active). The AC50 [4] was 38.5 µM (active).
